{"source": "the supplement of paper PMC6555819"}
{"tested_on": "RARb:RXRa (NR concentration 270 nM, RXRa partner concentration 90 nM)", "assay": "PBM binding z-score (relative to random genomic background probes); higher = stronger binding; sequences stand for … in GC…GCGATTGACAGCGTAGAATGAAGG", "procedure,_shortened": "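Custom Agilent 4×180K protein-binding microarrays carried double-stranded probes, each with a 34-nt variable region. These regions held direct-repeat seeds, single-nucleotide variants, half-site ablations and random human genomic background sequences. Ligand-free nuclear receptor dimers were incubated on the arrays for 1 h, antibodies against each partner (one per run) detected binding, and scanned fluorescence was regression-normalized. Binding z-scores take the random background probes as reference.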"}
{"sequence": "GATACAGGGTCAAGGCGAGAGTACGCGTATTGAT", "PBM binding z-score": 4.37}
{"sequence": "CCTCACGGGTCACGAGGTTATAGCACGACGAGCG", "PBM binding z-score": 4.43}
{"sequence": "ATCTCTAGGTAAAGATAGTTCAGTGATTGCAAAT", "PBM binding z-score": 0.865}
{"sequence": "TCACCAAGGTGAAGGTCGTTGATCCCTCTGTAGA", "PBM binding z-score": 2.27}
{"sequence": "GCTGCTGGGTCAACTGATGGTCAGCTAAAGCTCG", "PBM binding z-score": 3.98}
{"sequence": "TCTTCTAGATCAACAGGAGGTTAAGAAAGATCGA", "PBM binding z-score": 0.762}
{"sequence": "TCATATAGGTATACAGGTGAAAGTCCGTAAGTTA", "PBM binding z-score": 0.603}
{"sequence": "CCTGCTAGGTCGATGGTCAGCTAAAGCAGCTCGC", "PBM binding z-score": 1.03}
{"sequence": "GCTAGCAGGCAATTTGGGTCACTCAATGACGGGC", "PBM binding z-score": 0.971}
{"sequence": "CGTCCAAGGTCAGAAAGGTCAGTGAATGCCGAGT", "PBM binding z-score": 5.34}
{"sequence": "AGAATGACGTTATTAAGATCAGGGAATTGCGGTC", "PBM binding z-score": -0.451}
{"sequence": "CCGACTGGGGCATAAGGTTACCTTAAGCCAGCCC", "PBM binding z-score": 1.49}
{"sequence": "ACTTACGGGTGAACGAGGTTATAGCACGCGTATA", "PBM binding z-score": 1.19}
{"sequence": "AGAATTAGGTTATTAAGATCAGGGAATTGCGGTC", "PBM binding z-score": 0.932}
{"sequence": "GATACAGGGTCAAGGACAGAGTACGCGTATTGAT", "PBM binding z-score": 4.52}
{"sequence": "ATCGAAAGGTCGACGAGGCGAGTATACACCGTTT", "PBM binding z-score": 3.84}
{"sequence": "TGAATGAGGTTATAGATCAGGGAACGTGGCGTCG", "PBM binding z-score": 1.34}
{"sequence": "CCTAGCCGGCCAGGGTCACTCAAGCATTTCGCTT", "PBM binding z-score": 2.56}
{"sequence": "CCTACTGGGCCAACGTCATTGATCAGTCAAAGCA", "PBM binding z-score": -0.00134}
{"sequence": "GCTAGTTGCTCAGTAAAAGGTCACACACCGGTCG", "PBM binding z-score": 4.1}
{"sequence": "TCTTGTAGATCAGCGGGTTAAGAAAGCTGGCCAA", "PBM binding z-score": 0.032}
{"sequence": "ACTAGCTGGCCAAGTTTGGGTCACTCAAACAAAG", "PBM binding z-score": 1.08}
{"sequence": "TCTAGTTGGTCAAAGGTCAGACACTCGAAATGCG", "PBM binding z-score": 4.53}
{"sequence": "ACTAGCAGGCCAAGTTCGGGTCACTCAAACAAAG", "PBM binding z-score": 2.33}
{"sequence": "CGTCCAAGGTCAATGCTAGTTCAGTGAAAGCATT", "PBM binding z-score": 5.1}
{"sequence": "CAGTCTAGGTCAGGGCCAGTATAGGAGGAACGTT", "PBM binding z-score": 3.48}
{"sequence": "TCGAGTAGGTTACCAATGGGGCATTCAACTTTCT", "PBM binding z-score": 1.14}
{"sequence": "TGAGTGAGGTTAAAGATCAGGGAACGTGGCGTCG", "PBM binding z-score": 2.15}
{"sequence": "AGAAGGAGGTTACCAAAGATCAGGGAAACGCTTG", "PBM binding z-score": 1.89}
{"sequence": "GCTAGTAGGCCATTTGGGTCACTCAATGACGGGC", "PBM binding z-score": 1.47}
{"sequence": "ACAGACAGGTGATGAAGGTCACTCAGGCTATCAT", "PBM binding z-score": 3.03}
{"sequence": "ACTTACGGGTCAACCAGGTTATAGCACGCGTATA", "PBM binding z-score": 4.17}
{"sequence": "TCTTGAAGATCAAGCAGGTTAAGAAAGCCTGAGT", "PBM binding z-score": 0.0323}
{"sequence": "TGAATGGGGTTATAAGATCAGGGAACGTTGCAAA", "PBM binding z-score": 1.69}
{"sequence": "ATATGTAGGTTATCTGGTCATTCAGTTTGCGCAT", "PBM binding z-score": 1.42}
{"sequence": "ACTAGCAGGCCAAGTTTGAGTCACTCAAACAAAG", "PBM binding z-score": 0.293}
{"sequence": "CCTCCTGGGCCATTCAGAGGTCATTGATCATATG", "PBM binding z-score": 3.04}
{"sequence": "CCTAGCAGGACAATCTGGGTCACTCAAGGCTTGA", "PBM binding z-score": 1.42}
{"sequence": "TCATATAGGTAATACAGGTGAAAGTAGGCATCTA", "PBM binding z-score": 0.613}
{"sequence": "CGTCACAGTTCAACTAAGGTAACGTAAAGCACGC", "PBM binding z-score": 3.1}
